Compound activity: PubChem, National Center for Advancing Translational Sciences (NCATS)
Tb PYK inh – blocks Trypanosoma brucei pyruvate kinase. Q57TT1. TbPYK enzyme, Kinase-Glo Plus ATP luminescence, 45 min. 0.12% of 410,000 active. Potency, µM (titrated, usually from 76.8 µM), for inactives: at the top dose activity, negative = inhibition, actives largely listed as inhibitors; further: nearly all actives have a fitted effect of over 50% in size
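Quantitative HTS: titrated library compounds versus trypanosomal pyruvate kinase in TEA buffer (pH 7.2) containing KCl, MgCl2, BSA and Tween-20. Reactions were initiated with ADP, 130 uM final. Kinase-Glo Plus luminescence was read after 45 min at RT.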
Sm TGR inh – S. mansoni TGR enzyme inhibition; AID 485364; Q962Y6; Potency, µM (doses to about 114 µM), for inactives: at the top dose activity change, negative = inhibition, hits mostly inhibitors; 3% of 360,000 active; purified TGR, DTNB reduction, TNB absorbance 405 nm; further: nearly all actives have a fitted effect of over 60% in size
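Kinetic colorimetric format: TGR-catalysed, NADPH-driven DTNB reduction monitored via TNB absorbance. Enzyme dispensed at 20 nM; compound exposure 15 min at room temperature before reaction start.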
LmPK inh – LmPK (Leishmania mexicana) enzyme inhibition. AID 1721. purified LmPK, Kinase-Glo ATP luminescence, 1 h. 0.37% of 290,000 active. Potency, µM (titrated, usually from 57.5 µM), inactives show at the highest dose activity change, negative = inhibition, most hits filed as inhibitors. Q27686
Target sequence (Q27686 whole entry, looked up): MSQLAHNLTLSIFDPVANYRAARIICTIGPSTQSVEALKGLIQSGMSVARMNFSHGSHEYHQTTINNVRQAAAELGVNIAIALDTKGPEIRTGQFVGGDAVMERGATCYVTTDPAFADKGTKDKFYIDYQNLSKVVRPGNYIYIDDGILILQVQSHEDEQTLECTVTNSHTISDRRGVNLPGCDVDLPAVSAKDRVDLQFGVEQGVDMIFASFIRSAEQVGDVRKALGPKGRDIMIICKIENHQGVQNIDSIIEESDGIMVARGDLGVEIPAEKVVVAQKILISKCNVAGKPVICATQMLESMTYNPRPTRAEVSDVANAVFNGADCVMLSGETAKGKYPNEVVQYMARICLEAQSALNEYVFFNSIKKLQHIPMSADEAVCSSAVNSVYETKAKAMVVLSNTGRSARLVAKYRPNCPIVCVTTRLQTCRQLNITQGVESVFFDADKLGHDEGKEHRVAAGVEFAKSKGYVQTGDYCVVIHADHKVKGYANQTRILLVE
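Pyruvate kinase activity monitored as ATP production (luciferase luminescence). Conditions: 0.1 nM enzyme, 0.5 mM PEP, 0.1 mM ADP, 1 h, RT; normalized against uninhibited and no-enzyme wells.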
RE007 growth inh – less growth of the S. pombe RE007 Vpr strain; S. pombe RE007 Vpr strain, BacTiter-Glo ATP luminescence, 24 h; Potency, µM (doses to about 92.2 µM), without a hit: top-dose activity change, negative = less growth, hits mostly inhibitors; AID 651644; 0.21% of 360,000 active; active means well fitted falling curve with a large enough effect; inconclusive means small, poorly fitted or top-dose-only effect; inactive means no such curve, though single readings can be large or run the other way; further: nearly all actives have a fitted effect of over 50% in size
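Fission yeast strain RE007, carrying one chromosomally integrated HIV-1 vpr copy, was seeded at OD 0.01 in PMG+AL medium with 23 nL pinned compound. After 24 h at 30 °C and 99% humidity, viability was read by BacTiter-Glo luminescence.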
* marks the source's active call; other numbers are inactive results; ? = inconclusive; nt = not tested or not shown; [ ] = another dose, or the depositor's remark. This is a sample that favours compounds with a hit; in the whole collection about 3% have one here. Unless noted, the call rests on the fitted dose curve; in most records, active means well fitted curve in the direction sought with a large enough effect; inconclusive means small, poorly fitted or top-dose-only effect, or another doubt; inactive means no such curve, though single readings can be large; an effect the other way counts as inactive or inconclusive. On the % scale 0 is the no-effect control and ±100 the full control effect; potency means the concentration at half of the fitted maximal effect.

SMILES	Tb PYK inh	Sm TGR inh	LmPK inh	RE007 growth inh
COc1ccc(N2CCCC2=O)cc1S(=O)(=O)N1CCOCC1	-5%	nt	nt	-8%
O=C(OCn1ncc(Br)c(Br)c1=O)c1ccccc1Cl	-25%	1.3µM*	-3%	6.3µM*
CCN1CCCC(Sc2nc3c([nH]2)c(=S)n(C)c(=O)n3C)C1 (stereo not given)	2%	40µM*	-1%	nt
CC(NNC(=S)N1CCCCCC1)c1ccc2ccccc2n1 (stereo not given)	-2%	nt	nt	0%
Cc1cc(C(=O)Nc2ccc(N3CCOCC3)cc2)c2ccccc2n1	-6%	4%	-3%	32%
COC(=O)c1sc2cccc(F)c2c1S(=O)(=O)Nc1cc(C)c(Cl)cc1OC	4%	0%	nt	nt
O=C1CC(N(O)C2CC(=O)N(Cc3ccccc3)C2=O)C(=O)N1Cc1ccccc1 (stereo not given)	-21%	?	4%	45µM*
O=C(C=Cc1ccco1)c1ccc2ccccc2c1	-21%	nt	nt	-7%
CC(=O)Nc1ccc(-c2csc(N/N=C\c3ccncc3)n2)cc1	-17%	?	5%	-11%
Cc1cccc(/C(N)=N/OC(=O)c2ccc(F)cc2)c1	?	-6%	4.5µM*	?
O=c1[nH]c(=O)n(Cc2ccccc2)c(O)c1C=NCCN1CCNCC1	7%	35µM*	1%	14%
COC(=O)CCCC1=CC2=C(c3ccccc3)C(=O)C(C)(OC(=O)C3CCCC3)C(=O)C2=CN1CCCOC(C)C (stereo not given)	nt	nt	-1%[11.5 µM]	nt
C/C=C(\C)C(=O)NCCN1C2=NC[C@H](C(C)C)N2C[C@@H]1Cc1ccc(OC)cc1	0%	0%	0%	-1%
CC(C)CC(=O)/C=C/n1c(=S)oc2ccccc21	-5%	6.3µM*	-9%	-27%
O=C(NCc1ccco1)c1cc(-c2cccc(Cl)c2)on1	-2%	4%	4%	1%
COc1cc(NS(=O)(=O)c2ccc(NC(=S)NC(=O)/C=C/c3ccco3)cc2)ncn1	-18%	40µM*	1%	6%
COc1ccccc1C(=O)N/C(=C/c1ccco1)C(=O)Nc1cccc(C(=O)O)c1	?	50µM*	8%	17%
O=C1c2ccccc2N2C(=O)c3ccccc3C2N1Cc1ccco1 (stereo not given)	-1%	14µM*	3%	3%
O=C(NC(NNc1ccc([N+](=O)[O-])cc1)(C(F)(F)F)C(F)(F)F)c1ccc(Cl)cc1	-23%	22µM*	-10%	2%
Cc1ccc(S(=O)(=O)c2nc(C)oc2NCc2ccccc2)cc1	nt	2µM*	1%	nt
N#CC(OC(=O)c1ccccc1)c1ccccc1 (stereo not given)	0%	nt	nt	-11%
CC(=O)Nc1nc2n(n1)C(c1ccc(F)cc1)C=C(c1ccc(Cl)cc1)N2 (stereo not given)	0%	5%	nt	nt
O=C(/C=C\c1ccco1)Nc1nc(-c2ccccc2)cs1	2%	?	2%	18%
COc1ccc(N2C(=O)CC(N3CCC(c4nc5ccccc5[nH]4)CC3)C2=O)cc1 (stereo not given)	2%	40µM*	-11%	40µM*
O=C1NC(c2ccc(Br)cc2)Nc2sc3c(c21)CCC3 (stereo not given)	-21%	21%	3%	14%
SMILES	Tb PYK inh	Sm TGR inh	LmPK inh	RE007 growth inh
CCOC(=O)C(N)CSC1CC(=O)N(c2ccc(OC)cc2)C1=O (stereo not given)	4%	32µM*	3%	-6%
C#CCOCCOCCOCCNc1nc(N2CCN(C(=O)CCCCCCCCCCNC(=O)[C@H](CO)n3cc(CCCSC)nn3)CC2)nc(N2CCN(C(=O)CCCCCCCCCCNC(=O)[C@@H]([C@H](C)O)n3cc(C)nn3)CC2)n1	nt	45µM*	nt	nt
CC(C)=CCC/C(C)=C\CC/C(C)=C\CC/C=C(\C)CC/C=C(\C)CCC=C(C)C	-2%	nt	nt	nt
Cc1ccc(C)n1Cc1ccccc1Cl	0%	?	0%	14%
O=C(NCc1ccc(F)cc1)c1cc2n(n1)CCCN(Cc1ccc(F)cc1)C2=O	-2%	-10%	nt	nt
CCN(CC)CCN=Cc1c(O)n(CCc2ccccc2)c(=O)[nH]c1=O	1%	25µM*	4%	-2%
CCOc1ccc(/C=C2\SC(=S)NC2=O)cc1OC	-10%	-8%	14µM*	-23%
Cc1ccc(C)c(Nc2nnc(-c3ccc(C)c(S(=O)(=O)N4CCN(C)CC4)c3)c3ccccc23)c1	0%	-5%	nt	nt
CNc1oc(C)nc1S(=O)(=O)c1ccc(C)cc1	28%	0%	0%	13%
